PubChem BioAssay (Tox21)
“And” between values parts separate entries of the source, which are not always exact repeats. Equal values may be shown once. Records with an inconclusive call do not appear. Where a call stands in place of a potency, no number is given. A structure can be active in one record and inactive in another. The source made the active and inactive calls. The call rests on the fitted dose curve.
Potency means the concentration at half of the fitted maximal effect.

Experiment: qHTS assay to identify small molecule antagonists of the sonic hedgehog signaling (Shh) pathway (AID 1259369); further: nearly all actives have a fitted effect of over 45% in size
Details: NIH/3T3 Gli1-Luc reporter, Shh antagonist, luminescence 24 h; series mostly up to 92.4 µM
Text: U.S. Tox21 Program National Center for Advancing Translational Sciences [NCATS] NIH Chemical Genomics Center [NCGC] U.S. Environmental Protection Agency [EPA] National Institutes of Environmental Health Sciences [NIEHS] National Toxicology Program [NTP] U.S. Food and Drug Administration [FDA] Tox21 Assay Overview: The sonic hedgehog (Shh) pathway is essential for normal embryonic development. Dysregulation of the Shh pathway can cause severe developmental defects in organs. Therefore chemicals that interfere with the pathway are potential developmental toxicants. A cell line designated 3T3Gli1-Luc (DMB/OARSA/CFSAN/FDA, Laurel, MD), a NIH/3T3 derived clone containing stably integrated Gli1-Luc reporter is used to detect chemical interference of the Shh pathway, by changes in the expression of the firefly Luc gene under the control of the Gli1 transcriptional response element. This cell line was used to screen Tox21 libraries for identifying and prioritizing the potential developmental toxicants that interfere Shh pathway. Conditioned medium-stimulated mode was used to screen for chemicals inhibiting Shh signaling.
Tox21 Assay Protocol Summary: 3T3 Gli1-Luc cells were dispensed at 2,000 per well in 5uL of culture medium into white solid bottom 1536-well plates (Greiner Bio-One, Monroe, NC) using a Multidrop Combi (Thermo Scientific, Waltham, MA) dispenser. The assay plates were incubated at 37 C and 5% CO2 for 4hr, and then 23nL of compounds dissolved in DMSO and positive control were transferred using a Pintool station (Wako, San Diego, CA). The compound transfer was followed by the addition of 1ul conditioned medium or assay buffer using two separate tips of Flying Reagent Dispenser (FRD, Aurora Discovery, San Diego, CA). The assay plates were incubated at 37C and 5% CO2 for 24hr. For luciferase read, 4uL of Amplite Luciferase reporter gene assay reagent (AAT Bioquest, Inc. Sunnyvale, CA) was added to each well of the assay plates using FRD and incubated at room temperature for 30min. The luminescence signal was measured using a ViewLux plate reader (Perkin Elmer, Shelton, CT).
In the case of `CSc1nc(NC(C)C)nc(NC(C)C)n1`, the Potency is reported as 0.766 µM (active).
In the case of `CC1(C)C(C(=O)OC(C#N)c2cccc(Oc3ccccc3)c2)C1(C)C` (stereo not given), the Potency is reported as 13.8 µM (active).
In the case of `CCCCCCCCCC(CC)c1ccc(S(=O)(=O)O)cc1` (stereo not given), the Potency is reported as “inactive”.
In the case of `ClCC(Cl)CCl`, the Potency is reported as “inactive”.
With `CNC(=O)CSP(=S)(OC)OC` the Potency was 14.1 µM (active) and inactive.
In the case of `N#CCCCCC#N`, the Potency is reported as “inactive”.
With `CC(C)(c1ccccc1)c1ccc(O)c(C(C)(C)c2ccccc2)c1` the Potency was 30.4 µM (active) and 13.7 µM (active).
With `CC(C)(c1ccccc1)c1ccc(O)cc1` the Potency was 27.1 µM (active) and 30.6 µM (active).
With `CC(C)(C#N)N=NC(C)(C)C#N` the Potency was “inactive”.
For `CC(C)Nc1ccc(Nc2ccccc2)cc1`, the Potency was 5.43 µM (active).
With `CC(C)=CC1C(C(=O)OCN2C(=O)C3=C(CCCC3)C2=O)C1(C)C` (stereo not given) the Potency was “inactive”.
With `CNC(=S)S` the Potency was “inactive”.
With `ClCc1ccccn1` the Potency was “inactive”.
With `N#Cc1c(Cl)c(Cl)c(Cl)c(C#N)c1Cl` the Potency was 0.3 µM (active).
With `C[N+](C)(C)C` the Potency was “inactive”.
For `O=S(=O)(O)C(F)(F)C(F)(F)C(F)(F)C(F)(F)C(F)(F)C(F)(F)C(F)(F)C(F)(F)F`, the Potency was “inactive”.
With `CN(C)c1nc(=O)n(C2CCCCC2)c(=O)n1C` the Potency was “inactive”.
In the case of `COP(=S)(OC)SCn1nnc2ccccc2c1=O`, the Potency is reported as 30 µM (active) and inactive.
For `Nc1ccc([N+](=O)[O-])cc1N`, the Potency was 2.43 µM (active).
In the case of `CC(C)Nc1nc(Cl)nc(NC(C)C)n1`, the Potency is reported as 0.768 µM (active).
In the case of `NC(=O)CN1CCCC1=O`, the Potency is reported as “inactive”.
With `CCOP(=O)(OCC)OCC` the Potency was “inactive”.
With `N#Cc1cccnc1` the Potency was “inactive”.
With `CCCCCCCCCc1ccc(O)cc1` the Potency was 30.9 µM (active) and 43.3 µM (active).
With `CN(C)P(=O)(N(C)C)N(C)C` the Potency was “inactive”.
In the case of `N#Cc1nn(-c2c(Cl)cc(C(F)(F)F)cc2Cl)c(N)c1S(=O)C(F)(F)F` (stereo not given), the Potency is reported as “inactive and 29.8 µM (active)”.
In the case of `CCNCC`, the Potency is reported as “inactive”.
With `Brc1ccc(Br)cc1` the Potency was “inactive and 54.5 µM (active)”.
With `Cc1cc(Cl)ccc1N=CN(C)C` the Potency was “inactive”.
In the case of `Cc1cccc(N=Nc2ccc(N(C)C)cc2)c1`, the Potency is reported as “inactive”.
With `C[N+](C)(C)CC(=O)O` the Potency was “inactive”.
For `Nc1ncn[nH]1`, the Potency was “inactive”.
In the case of `C[N+](C)(C)CC(=O)[O-]`, the Potency is reported as “inactive”.
For `CN(C)c1ccccc1`, the Potency was “inactive”.
With `CC(C)COC(=O)c1ccccc1C(=O)OCC(C)C` the Potency was “inactive”.
In the case of `ClC(Cl)(Cl)c1ccccc1`, the Potency is reported as “inactive”.
In the case of `CC(C)(O)C#N`, the Potency is reported as “inactive”.
For `CC1CC(=O)O1` (stereo not given), the Potency was “inactive”.
With `O=C(O)CF` the Potency was “inactive”.
In the case of `O=C1C(Cl)=C(Cl)C(=O)c2ccccc21`, the Potency is reported as 1.73 µM (active).
